Bioassay records from PubChem.
HCV inh – qHTS Assay for Inhibitors of Hepatitis C Virus (HCV); Potency, µM (top dose mostly 41.8 µM), for inactives: at the highest dose activity change, negative = inhibition, hits mostly inhibitors; Huh7.5.1 HCVcc-Cre infection, luciferase reporter, 44 h; actives 3.4% (n = 340,000); also: potency is read from the fitted curve at half-maximal effect; % is scaled to controls: 0 for no effect and ±100 for the full control effect
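Infectious HCV cell culture screen: compound-treated cells (1,000/well, pre-plated 4 h) are infected with HCVcc-Cre at roughly 0.5 moi and grown 44 h. Infection is quantified by luciferase signal after 15 min substrate incubation at room temperature.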
Pf growth 48h – Primary qHTS for delayed death inhibitors of the malarial parasite plastid, 48 hour incubation; P. falciparum luciferase growth in erythrocytes, 48 h; Potency, µM (doses to about 28.7 µM), without a hit: at the highest dose activity change, negative = inhibition, actives largely listed as inhibitors; actives 5.9% (n = 310,000); also: potency is read from the fitted curve at half-maximal effect; % is scaled to controls: 0 for no effect and ±100 for the full control effect
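Firefly luciferase activity from engineered P. falciparum reports growth; inhibitors lower the luminescent signal. Cultures contained 2% hematocrit erythrocytes at 0.1% final parasitemia.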
Pf growth 96h – Primary qHTS for delayed death inhibitors of the malarial parasite plastid, 96 hour incubation; Potency, µM (highest dose often 28.7 µM), inactives show at the top dose activity change, negative = inhibition, usual class: inhibitors; P. falciparum luciferase reporter growth, 96 h; actives 6.9% (n = 320,000); also: potency is read from the fitted curve at half-maximal effect; % is scaled to controls: 0 for no effect and ±100 for the full control effect
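Plates of compound plus infected erythrocytes (2% hematocrit, 0.05% parasitemia final) incubate 96 hours, 37 C, 5% CO2. Detection reagent added; reduced luminescence from the parasites' luciferase reporter flags inhibition.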
SARS PLP yeast – qHTS of Yeast-based Assay for SARS-CoV PLP | S. cerevisiae expressing SARS-CoV PLpro, growth rescue | AID 485353, 2010 | Potency, µM (doses to about 32.9 µM), for the others: at the top dose activity, positive = growth rescue, actives largely listed as activators | actives 0.19% (n = 330,000); calls by dose curve; also: potency is read from the fitted curve at half-maximal effect; 0% is about no effect; nearly all actives have a fitted effect of over 55% in size
HCMV antiviral – qHTS Assay for inhibitors of the human cytomegalovirus (HCMV); actives 4.5% (n = 410,000); activity change, negative = inhibition, % at 57.5 µM; HFF cells, HCMV-luciferase reporter, 72 h; hits give low values; in the data active = activity change below about -60%; inconclusive = no clear call, values can overlap the other calls; inactive = above about -39%; also: % is scaled to controls: 0 for no effect and ±100 for the full control effect
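Steps: HFFs plated, 16 h 37C; compounds added; HCMV-luciferase added to MOI 1 PFU/cell; 72 h 37C; OneGlo reagent, 5 min room temperature; luminescence read, normalized to controls.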
Sm TGR block – qHTS Assay for the Inhibitors of Schistosoma Mansoni Peroxiredoxins. Schistosoma mansoni thioredoxin glutathione reductase (TGR), Q962Y6. purified TGR, DTNB reduction, TNB absorbance 405 nm. Potency, µM (titrated, usually from 114 µM), inactives show at the top dose activity change, negative = inhibition, most hits filed as inhibitors. actives 3% (n = 360,000); also: potency is read from the fitted curve at half-maximal effect; % is scaled to controls: 0 for no effect and ±100 for the full control effect; nearly all actives have a fitted effect of over 60% in size
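First, TGR (20 nM dispensed) and NADPH were mixed with compound. Second, a 15 min room-temperature incubation followed. Third, further NADPH and then DTNB were added to start the reaction. Finally, TNB absorbance was monitored kinetically.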
Numbers without * were called inactive; ? = inconclusive; . = not tested or not shown; [ ] = remark or other dose. Only some compounds are listed: those with a hit (about 15% of all), similar ones and a draw of the others. Unless noted, calls follow the shape of the dose curve; as a rule, active = well fitted curve in the direction sought with a large enough effect; inconclusive = small, poorly fitted or top-dose-only effect, or another doubt; inactive = no such curve, though single readings can be large; an effect the other way counts as inactive or inconclusive.

SMILES	HCV inh	Pf growth 48h	Pf growth 96h	SARS PLP yeast	HCMV antiviral	Sm TGR block
CCOC(=O)C1=C(N)OC(CCl)=C(C#N)C1c1ccsc1 (stereo unspecified)	7%	11%	30%	27%	-30	13µM*
CCOC(=O)c1c(CSc2cccs2)n(C)c2cc(Br)c(O)c(CN(C)C)c12	?	13µM*	15%	0%	-38	.
O=C(c1ccc(CS(=O)c2ccccc2Cl)o1)N1CCN(c2ccccn2)CC1 (stereo unspecified)	?	-9%	?	3%	?	-14%
COC(=O)CCCn1cc(CN2CC(N3CCN(CCN(C)C)CC3)CS2(=O)=O)nn1 (stereo unspecified)	.	.	.	.	-32	.
Cc1ccc(-c2nc(Nc3cccc(O)c3)c3ccccc3n2)cc1	28µM*	8%[0.00184 µM]	?	-6%	?	-15%
CCCOC(=O)c1ccccc1O	.	1%	-11%	.	.	.
NC(Cc1ccc(F)cc1)c1csc(Nc2nccc(C(F)(F)F)n2)n1 (stereo unspecified)	.	.	.	.	-19	.
COc1ccc(C(=O)Nc2ccc(C(=O)OCC(=O)c3ccccc3)cc2)cc1	13%	10%	-10%	0%	7	1%
Cn1cc(C(=O)NS(=O)(=O)Nc2ccc(Br)cc2)c2ccccc21	12%	-8%	?	1%	25	0%
Cc1ccc(NC(=O)CSc2nc3ccccc3nc2N2CCCC2)cc1	?	?	-11%	-1%	-31	9%
C#CCNC(=O)C1=C[C@@H](C2CC2)C[C@@H](OCCCCO)O1	16%[8.37 µM]	32%	28%	0%	-5	?
CC(C)C(NC(=O)c1ccc(S(=O)(=O)N2CCOCC2)cc1)c1nc2ccccc2[nH]1 (stereo unspecified)	-17%	-20%	13µM*	4%	40	17%
COc1ccc(OCC(=O)Nc2ccc(S(=O)(=O)N3CCOCC3)cc2)cc1	-10%	-14%	?	5%	5	5%
Cc1cc(NCCCOC(C)C)n2c(nc3ccccc32)c1C#N	?	5.2µM*	-6%	3%	-31	-18%
CCOc1ccc(NS(=O)(=O)c2ccc(-c3coc(C)n3)cc2)cc1	-8%	25%	1%	9%	0	-7%
CCc1c(C)c(C#N)c2nc3ccccc3n2c1NCC1CCCO1 (stereo unspecified)	-7%	1.7µM*	.	5%	-40	18%
CC(=O)Oc1ccc(C(=O)Nc2ccc(S(=O)(=O)N3CCOCC3)cc2)cc1	-10%	?	5%	-5%	28	-18%
CC(C)(C)CC(C)(C)c1ccc(O)c(Cc2ccc(Cl)cc2Cl)c1	-19%	1.9µM*	3µM*	.	-86*	.
CCOc1ccc(-c2cccc(NC(=O)COc3ccc(Cl)cc3)c2)nn1	?	-11%	?	0%	.	-12%
Cc1ccc(C)c(Nc2nc(-c3ccncc3)nc3ccccc23)c1	11µM*	10µM*	-16%	4%	-2	-10%
O=C(NCCNc1cc(Cl)ccc1[N+](=O)[O-])c1ccco1	-19%	?	?	15%	-75*	-5%
Cc1ccc(NC(=O)CSc2ccc(Br)cc2)cc1S(=O)(=O)N1CCOCC1	32µM*	?	-26%	.	-33	1%
Cc1cccc(C)c1NC(=O)CN(c1c(C)cccc1C)S(C)(=O)=O	.	.	.	.	-22	.
COC(=O)c1ccccc1NC(=O)Cn1nnc(-c2ccc(OC)cc2)n1	?	-18%	0.59µM*	2%	-4	5%
COc1cccc(CN2CC(C(=O)NCCc3cn4cccnc4n3)CCC2=O)c1 (stereo unspecified)	.	.	.	.	-19	.
SMILES	HCV inh	Pf growth 48h	Pf growth 96h	SARS PLP yeast	HCMV antiviral	Sm TGR block
CCN(c1ccccc1)c1ccc2cc(S(=O)(=O)N3CCCC3)ccc2n1	.	.	.	.	-12	7%
FC(F)(F)c1ccc(-c2noc(CN3CCCN(C4CCCCC4)CC3)n2)cc1	?	?	9.3µM*	-1%	22	?
CCCc1cc(N2CCCC(C(=O)Nc3ccc(OC)cc3OC)C2)n2ncnc2n1 (stereo unspecified)	-28%	?	-17%	9%	?	4%
COc1ccc(CCNC(=O)c2ccc3ccccc3n2)cc1	11%	37%	39%	-8%	36	7%
Cc1ccc(NC(=O)N2CCC(CN3CCC(C)CC3)CC2)cc1F	.	.	.	.	21	37%
O=C(CCC(=O)c1cccs1)NCc1ccccc1Cl	5%	.	.	9%	6	.
Cc1cc(N2CCN(S(=O)(=O)c3ccccc3)CC2)nc2c(C)cccc12	?	-7%	13µM*	4%	-6	3%
CC(=O)OCC1OC(OC(C)=O)C(NC(=O)c2cccnc2)C(OC(C)=O)C1OC(C)=O (stereo unspecified)	28%	4%	50%	-17%	0	-10%
COc1ccc(-n2c(=O)c3sc4ccccc4c3n(Cc3ccccc3C)c2=O)cc1OC	.	.	.	.	9	5%
CCCN(CCC)CC(O)Cn1cc(/C=C/C(=O)c2ccc(OC)cc2)c2ccccc21 (stereo unspecified)	.	.	.	.	8	-20%
COC(=O)c1ccccc1NC(=O)C1CCCN(c2ncnc3onc(C)c23)C1 (stereo unspecified)	.	.	.	.	-5	0%
CCn1c2ccccc2c2cc(NC(=O)CSc3nnc(-c4ccccc4OC)n3N)ccc21	?	?	-9%	-1%	-16	3%
Cc1ccc(NS(=O)(=O)c2cc(NC(=O)c3ccc4c(c3)NC(=O)CS4)ccc2C)c(C)c1	11µM*	?	?	-1%	?	.
CCc1ccc(C(=O)CSc2nc(N)cc(=O)[nH]2)cc1	-5%	83%	10µM*	9%	51	1%
C[C@@H](C(=O)NC1CCCC1)N1C(=O)N2CCc3c([nH]c4ccccc34)[C@@]2(C)C1=O	10µM*	4%	54%	4%	16	-2%
COc1cc(/C=N/NC(=O)c2cccnc2)cc(Br)c1O	15%	23%	-7%	?	-11	-15%
CCCCC(=O)OCC(=O)Nc1ccc(C)c(F)c1	-4%	34%	24%	0%	?	1%
c1ccc(-c2ccccc2OCCCCN2CCCCCC2)cc1	?	?	-3%	0%	-77*	1%
